A selection: hits, their analogues and other compounds. The true share with any hit is near 12%.
Sfp inh: blocks B. subtilis Sfp PPTase activity | Biochemical Sfp PPTase activity, qHTS | Potency, µM, for inactives: largest response in the series, negative = inhibition, actives largely listed as inhibitors | actives 3.5% (n = 310,000) | AID 1490;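 also: the enzyme is Sfp with the accession as filed and its product quenches rhodamine fluorescence; 0% = enzyme reaction without inhibitor and -100% = no enzyme wells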
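Step 1, compound plus 15 nM Sfp-PPTase, 15 min, room temperature. Step 2, add rhodamine-CoA (5 uM) and BHQ-2-YbbR (12.5 uM). Step 3, read 525/598 nm fluorescence at 0 and 30 min.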
TDP1 block: blocks human tyrosyl-DNA phosphodiesterase 1 | Potency, µM (doses to about 130 µM), inactives show at the highest dose activity change, negative = inhibition, actives largely listed as inhibitors | AID 485290 | Q9NUW8 | actives 0.28% (n = 350,000) | recombinant TDP1, AlphaScreen DNA substrate cleavage; also: % is scaled to controls: 0 for no effect and ±100 for the full control effect; nearly all actives have a fitted effect of over 40% in size
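Compounds were preincubated with Tdp1 (1 nM final) for 15 min at room temperature before substrate (15 nM final) started a 5 min reaction; beads (10 ug/ml final) were then added for 10 min before AlphaScreen detection.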
JMJD2A Tudor: inhibitors of human JMJD2A Tudor domain; AID 504339; actives 4.4% (n = 390,000); O75164; AlphaScreen JMJD2A-Tudor / H3K4me3 peptide binding; Potency, µM (highest dose often 114 µM), for inactives: at the highest dose activity change, negative = inhibition, usual class: inhibitors; also: % is scaled to controls: 0 for no effect and ±100 for the full control effect; nearly all actives have a fitted effect of over 50% in size
BAZ2B inh: BAZ2B (human) inhibition; Q9UIF8; AlphaScreen BAZ2B-H3K14Ac peptide displacement; Potency, µM (doses to about 114 µM), for inactives: at the top dose activity change, negative = inhibition, hits mostly inhibitors; actives 4.4% (n = 360,000); AID 504333; also: % is scaled to controls: 0 for no effect and ±100 for the full control effect; nearly all actives have a fitted effect of over 60% in size
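Inhibition is scored as reduced AlphaScreen emission. The BAZ2B/b-H3(5-23)K14Ac complex (50 nM each) in PBS pH 7.4, 0.01% Tween-20 meets compound (up to 110 uM) for 30 min at RT before bead addition.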
HP1b chromo inh: blocks HP1-beta chromodomain binding to methylated histone tails. Potency, µM (top dose mostly 114 µM), for inactives: at the top dose activity change, negative = inhibition, actives largely listed as inhibitors. AlphaScreen HP1-beta / biotin-H3K9me3 peptide binding. P83916. AID 540317. actives 0.56% (n = 390,000); also: nearly all actives have a fitted effect of over 70% in size
Target sequence (P83916 whole entry, looked up): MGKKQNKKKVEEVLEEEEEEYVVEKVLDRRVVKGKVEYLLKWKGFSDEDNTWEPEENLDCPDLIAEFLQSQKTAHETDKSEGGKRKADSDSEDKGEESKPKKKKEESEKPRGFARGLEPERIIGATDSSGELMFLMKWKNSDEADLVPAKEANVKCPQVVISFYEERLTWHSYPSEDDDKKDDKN
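Compound inhibition of the preformed complex between 50 nM HP1-beta and 50 nM biotinylated H3K9me3 peptide was read by AlphaScreen. Buffer was PBS pH 7.4 with 0.01% Tween-20. Incubations ran 30 min at room temperature, with 10 ug/mL donor/acceptor beads.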
G9a inh: blocks human histone lysine methyltransferase G9a | Q96KQ7 | G9a H3K9 monomethylation, AlphaScreen, 2 h | actives 8.8% (n = 350,000) | Potency, µM (doses to about 102 µM), for the others: at the top dose activity, negative = inhibition, hits mostly inhibitors | AID 504332; also: % is scaled to controls: 0 for no effect and ±100 for the full control effect; nearly all actives have a fitted effect of over 75% in size
Target sequence (Q96KQ7 913-1193 limits assumed): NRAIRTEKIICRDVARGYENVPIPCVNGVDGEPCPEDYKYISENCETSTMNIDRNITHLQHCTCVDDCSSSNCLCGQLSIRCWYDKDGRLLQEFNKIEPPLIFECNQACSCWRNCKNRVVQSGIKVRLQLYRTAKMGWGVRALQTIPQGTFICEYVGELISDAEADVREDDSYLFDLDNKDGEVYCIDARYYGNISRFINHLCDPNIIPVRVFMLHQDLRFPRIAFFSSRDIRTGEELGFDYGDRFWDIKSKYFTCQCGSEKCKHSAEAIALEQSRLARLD
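Methyltransferase reactions run at room temperature for 2 h (20 nM enzyme, 500 nM biotin-H3K9 peptide, 20 uM SAM) after a 15 min compound preincubation; product detected by AlphaScreen beads and anti-H3K9me1 antibody.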
Starred values were filed as active, the others as inactive; ? = inconclusive; · = no result given; ! = not confirmed by another sample; [ ] = another dose, or the depositor's remark. Calls follow the shape of the dose curve; as a rule, active = well fitted curve in the direction sought with a large enough effect; inconclusive = small, poorly fitted or top-dose-only effect, or another doubt; inactive = no such curve, though single readings can be large; an effect the other way counts as inactive or inconclusive. Potency is read from the fitted curve at half-maximal effect.

SMILES	Sfp inh	TDP1 block	JMJD2A Tudor	BAZ2B inh	HP1b chromo inh	G9a inh
CCCCN(C(=O)COC(=O)c1ccc(C=O)cc1)c1c(N)n(CCC)c(=O)[nH]c1=O	·	0.7%	-3.8%	-0.6%	46.3%	24.0%[12.7 µM]
COc1ccc2[nH]c(=O)c(CN(Cc3cccnc3)C(=S)NCC3CCCO3)cc2c1 (centres undefined)	-6.7%	0.0%	1.7%	-20.7%	29.0%	9.4%
COc1ccc(/C=N/NC(=O)CNc2n[nH]c(=O)[nH]c2=O)cc1OC	16.2%	0.6%	-7.7%	-2.5%	13.3%	7.0%
Cc1c(C(=O)N2CCC(C)CC2)c(S(=O)(=O)Nc2ccc(OC(F)(F)F)cc2)c(C)n1C	·	3.8%	-11.3%	-31.0%	17.8%	10.1%[12.7 µM]
Cn1nnc2cc(C(=O)N3CCN(c4ccccn4)CC3)ccc21	21.0%	·	-11.6%	4.3%	-1.5%	17.8µM*
COc1ccc(-c2cn3c(n2)sc2cc(C(=O)NCCC4=CCCCC4)ccc23)cc1	·	1.3%	1.0%	4.6%	42.5%	-5.0%[59 µM]
CC(=O)NC(c1cccc([N+](=O)[O-])c1)c1ccc2cccnc2c1O (centres undefined)	-3.4%	5.2%	31.6µM*	38.1%	35.7%	·
CC1CCN(C(=S)NC(=O)c2cccs2)CC1	4.6%	1.1%	-9.7%	-18.8%	22.6%	44.7µM*
Cn1nnc2cc(NC(=O)N3CCN(c4ccccn4)CC3)ccc21	21.4%	-1.1%	-4.3%	?	8.5%	-0.6%[12.7 µM]
O=C(NNC(=O)c1ccc(Br)cc1)c1ccncc1	20.9%	·	4.3%	-0.4%	50.5%	-33.5%[0.501 µM]
CCOc1cccc(C(=O)NC(=S)Nc2ccc3c(c2)OCCO3)c1	0.8%	7.9%	?	?	?	39.8µM*
COc1ccc(Cl)cc1NC(=O)c1ccc(CN2C(=O)CCn3nc(C)cc32)cc1	·	5.6%	-11.0%	-11.3%	3.1%	-26.3%[59 µM]
Cc1nc2cnc(N3CCN(C)CC3)nc2n(-c2ccccc2)c1=O	19.9%	·	·	·	·	9.4%[0.501 µM]
O=C(O)c1ccc(Cl)c(S(=O)(=O)Nc2ccc(OCc3ccccc3)cc2)c1	6.5%	·	-13.8%	-13.4%	10.6%	39.8µM*
Cc1ccc(CN(C(=O)c2ccccc2Br)C2CCS(=O)(=O)C2)o1 (centres undefined)	·	7.4%	-32.3%	-15.7%	7.8%	6.9%[59 µM]
CCc1ccccc1NC(=O)CC(NCc1ccccc1)C(=O)O (centres undefined)	-5.3%	7.2%	?	-17.0%[57.1 µM]	20.7%	28.2µM*
S=c1[nH]nc(COc2ccccc2)n1/N=C/c1cccc(Br)c1	?	·	?	-28.9%	-5.3%	8.91µM*
COc1ccc(S(=O)(=O)N2CCCCCC2)cc1NC(=O)CCCOc1ccccc1	·	1.6%	-17.9%	13.0%	25.7%	-9.8%[12.7 µM]
CC(=O)c1cccc(NC(=O)/C(=C\c2cccnc2)NC(=O)c2ccco2)c1	6.7%	-2.7%	-0.7%	-28.5%	23.8%	-36.9%
Cc1ccc(C)c(NC(=O)CSc2nc(=O)n(CCN3CCOCC3)c3c2CCC3)c1	·	0.0%	-12.3%	-26.9%	19.7%	4.1%[59 µM]
O=C(CCc1cn(Cc2ccc(F)cc2)c2ccccc12)NCCc1ccc(Cl)cc1	·	2.6%	-3.7%	-15.1%	38.7%	-3.8%[59 µM]
COc1ccc(NC(=O)N2c3ccc(OC)cc3C(C)=CC2(C)C)cc1	20µM*	11.4%	56.2µM*	44.7µM*	-22.4%	50.1µM*
Cc1cccc(Nc2nnc(SCC3CCCCO3)s2)c1 (centres undefined)	4.6%	5.3%	-2.7%	-7.6%	23.7%	10µM*
CCOC(=O)C(=O)/C(C#N)=C/Nc1ccc(F)cc1	-9.5%	-7.0%	4.1%	?	39.3%	35.5µM*
COC(=O)c1c(N)n(-c2ccc(OC)c(Cl)c2)c2nc3ccccc3nc12	·	·	2.8%	2.0%	27.5%	-22.2%[59 µM]
SMILES	Sfp inh	TDP1 block	JMJD2A Tudor	BAZ2B inh	HP1b chromo inh	G9a inh
CCc1cccc2c3c([nH]c12)[C@@](CC)(CC(=O)O)OCC3	18.9%	3.9%[56.1 µM]	·	·	·	-5.6%[12.7 µM]
Oc1ccc2ccccc2c1CNn1cnnc1	-3.2%	-3.4%	-18.8%	0.1%	25.4%	11.2µM*
CN(C)c1ncc2nc(-c3ccc(F)cc3)c(=O)n(CCC#N)c2n1	11.9%	·	·	·	·	1.1%[12.7 µM]
Cc1ccc(C)c(Cn2c(SCC(=O)NCc3ccccc3)nc3ccccc32)c1	·	-1.2%	-1.3%	-9.4%	25.7%	-2.3%[12.7 µM]
Cc1ccc(-n2c(=O)cc(N3CC(C)OC(C)C3)[nH]c2=O)cc1 (centres undefined)	?	1.2%	-10.6%	·	15.4%	?
CCOC(=O)c1[nH]c(C)c(/C(O)=C2\C(=O)C(=O)N(CCN3CCOCC3)C2c2ccco2)c1C (centres undefined)	0.5%	-3.6%	-14.0%	?	19.8%	39.8µM*
C[C@@H](NC(=O)[C@@H]1Cc2ccccc2CN1)C(=O)NCc1ccco1	-7.3%	6.1%	-20.7%	?	19.6%	50.1µM*
CCC1=NN2C(=N)/C(=C\c3ccc(OCCOc4ccccc4)c(OC)c3)C(=O)N=C2S1	12.0%	·	·	-4.3%	·	-73.3%
CCN1C(=S)SC(=O)C1=C1C=C(C)N(Cc2ccco2)C(C)=C1	14.1µM*	11.3%	-34.2%	?	-43.8%	?
Clc1ccc(OCCn2ccnc2)cc1Cl	-24.4%	4.3%	5.62µM*	50.1µM*	?	·
CCCC1(C(=O)OCC)NC(c2ccc(N(C)C)cc2)C2C(=O)N(c3ccc(OCC)cc3)C(=O)C21 (centres undefined)	13.8%	5.9%	?	?	-25.7%	50.1µM*
CCOc1cc(/C=C2/C(=O)N(c3ccccc3)N=C2C)ccc1OC(=O)c1cccs1	-18.1%	13.9%	?	50.1µM*	-2.1%	39.8µM*
O=C1CN(C(=O)COc2ccccc2F)c2ccccc2N1	-12.5%	1.9%	-19.3%	4.4%	9.5%	50.1µM*
CN(C)CCn1nnnc1SCC1=C(C(=O)O)N2C(=O)[C@@H](NC(=O)Cc3csc(N)n3)[C@H]2SC1	·	·	56.2µM*	50.1µM*	29.1%	15.8µM*
Fc1cccc(Cl)c1CNCc1cccnc1	12.1%	·	-6.9%	-2.7%	22.0%	·
Cc1ccc(S(=O)(=O)N2CCN(c3ccc(C(=O)N4CCOCC4)cc3[N+](=O)[O-])CC2)cc1	-4.0%	3.5%	-32.4%	-35.9%	0.3%	-16.3%[59 µM]
CCCc1nc2sc3ccccc3c(=O)c2c(=O)n1Cc1ccco1	28.2µM*	·	-28.2%[57.1 µM]	?	15.0%	?
Cc1cccc(NC(=O)CCc2ccccc2)c1C	-5.0%	-0.7%	-12.4%	-3.4%	25.8%	·
C=CCn1c(-c2cccn(Cc3ccc(Cl)cc3Cl)c2=O)n[nH]c1=S	-2.9%	3.9%	56.2µM*	8.4%	12.2%	2.82µM*
O=C(/C=C/c1ccco1)Nc1cc(Cl)ccc1C(=O)O	56.2µM*	-8.1%	?	?	-6.4%	8.91µM*
CCc1ccccc1NC(=O)Cn1c(=O)n(CCCS(=O)(=O)C2CCCCC2)c(=O)c2ccccc21	·	-2.5%	-17.5%	12.1%	19.9%	0.0%[59 µM]

Source: PubChem (National Center for Advancing Translational Sciences (NCATS))
